# According to PubChem BioAssay (NCATS):
# Inconclusive results are not listed. A call without a number means that no potency is given here. A number with no mark means an inactive call. The source made the active and inactive calls. Calls come from the whole dose curve; as a rule, active = well fitted curve in the direction sought with a large enough effect; inconclusive = small, poorly fitted or top-dose-only effect, or another doubt; inactive = no such curve, though single readings can be large; an effect the other way counts as inactive or inconclusive.
# How the values were obtained:
# [1] = tested on: MCC-13; experiment: qHTS assay to identify novel small-molecules to repurpose for Merkel cell carcinoma treatment (AID 1296009); conditions: MCC and control cell lines, CellTiter-Glo viability, 72 h; series mostly up to 46 µM; note: nearly all actives have a fitted effect of over 60% in size
# Procedure, shortened: (§1)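 Dose-response viability screen; 72 hr exposure at 37 degree celsius; CellTiter-Glo added, 10 min room temperature, luminescence read; RLUs scaled between no-cell and DMSO wells.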
# [2] = tested on: MKL-1; experiment: as above; conditions: MCC and control cell lines, CellTiter-Glo viability, 72 h; series mostly up to 46 µM
# Procedure, shortened: as §1
# [3] = tested on: MKL-2; experiment: as above; conditions: MCC and control cell lines, CellTiter-Glo viability, 72 h; series mostly up to 46 µM
# Procedure, shortened: as §1
# [4] = tested on: UISO; experiment: as above; conditions: MCC and control cell lines, CellTiter-Glo viability, 72 h; series mostly up to 46 µM
# Procedure, shortened: as §1
# [5] = tested on: WaGa; experiment: as above; conditions: MCC and control cell lines, CellTiter-Glo viability, 72 h; series mostly up to 46 µM
# Procedure, shortened: as §1
# [6] = tested on: C33A; experiment: Primary qHTS to identify gynecologic anti-cancer compounds using libraries of approved drugs and bioactive compounds (AID 1345084); conditions: Gynecologic cancer cell panel viability, ATPlite luminescence, 48 h; series mostly up to 57.5 µM; note: nearly all actives have a fitted effect of over 55% in size
# Procedure, shortened: (§2)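 Cells, 1,000 per well, plated 16 h, then exposed 48 h at 37 C to compounds. Viability by ATPlite luminescence after 15 min at room temperature.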
# [7] = tested on: CASKI; experiment: as above; conditions: Gynecologic cancer cell panel viability, ATPlite luminescence, 48 h; series mostly up to 57.5 µM
# Procedure, shortened: as §2
# [8] = tested on: MCC-26; experiment: qHTS assay to identify novel small-molecules to repurpose for Merkel cell carcinoma treatment (AID 1296009); conditions: MCC and control cell lines, CellTiter-Glo viability, 72 h; series mostly up to 46 µM; note: nearly all actives have a fitted effect of over 60% in size
# Procedure, shortened: as §1
# [9] = tested on: CAOV3; experiment: Primary qHTS to identify gynecologic anti-cancer compounds using libraries of approved drugs and bioactive compounds (AID 1345084); conditions: Gynecologic cancer cell panel viability, ATPlite luminescence, 48 h; series mostly up to 57.5 µM; note: nearly all actives have a fitted effect of over 55% in size
# Procedure, shortened: as §2
# [10] = tested on: NIH3T3; experiment: qHTS assay to identify novel small-molecules to repurpose for Merkel cell carcinoma treatment (AID 1296009); conditions: MCC and control cell lines, CellTiter-Glo viability, 72 h; at 44.8 µM (top of the series); note: nearly all actives have a fitted effect of over 60% in size
# Procedure, shortened: as §1
# Potency is the fitted concentration of half-maximal effect.
Compound,Potency [1],Potency [2],Potency [3],Potency [4],Potency [5],Potency [6],Potency [7],Potency [8],Potency [9],outcome [10]
FC1(F)C(F)(F)C(F)(F)C2(F)C(F)(F)C(F)(F)C(F)(F)C(F)(F)C2(F)C1(F)F (stereo not drawn),inactive,inactive,inactive,inactive,inactive,inactive,inactive,,,
C/C=C/c1ccc(O)c(OC)c1,inactive,inactive,,inactive,inactive,inactive,inactive,,,
CCCCCCCCCCCCCC[N+](C)(C)Cc1ccccc1,,6.68 µM (active),1.06 µM (active),6.68 µM (active),7.5 µM (active),25.1 µM (active),14.1 µM (active),21.1 µM (active),,
Nc1nc(Cl)nc2c1ncn2[C@@H]1O[C@H](CO)[C@@H](O)[C@@H]1F,,0.119 µM (active),,,0.0944 µM (active),,,,1.12 µM (active),
O=C(Oc1cccc2cccnc12)c1ccccc1,,inactive,,,,,inactive,,inactive,
O=C(Nc1ccccc1)OCC(CN1CCCCC1)OC(=O)Nc1ccccc1 (stereo not drawn),inactive,inactive,inactive,,inactive,inactive,inactive,,,
COc1ccc(-c2cc(C(F)F)nn2-c2ccc(S(N)(=O)=O)cc2)cc1F,inactive,inactive,inactive,inactive,inactive,inactive,inactive,,,
CN1CCC[C@@H]1CCO[C@](C)(c1ccccc1)c1ccc(Cl)cc1,,23.7 µM (active),9.44 µM (active),21.1 µM (active),,,,inactive,,
Nc1ccc(C(=O)NCC(=O)O)cc1,,inactive,inactive,inactive,inactive,inactive,inactive,,inactive,
O=[N+]([O-])c1cccc(S(=O)(=O)NCCNS(=O)(=O)c2cccc([N+](=O)[O-])c2)c1,inactive,inactive,inactive,inactive,inactive,inactive,inactive,,,
CC(=O)Nc1ccc(OCC(O)CNC(C)C)cc1 (stereo not drawn),inactive,inactive,inactive,,inactive,inactive,inactive,,inactive,
CCc1ccc(C(=O)C(C)CN2CCCCC2)cc1 (stereo not drawn),inactive,,11.9 µM (active),inactive,,inactive,inactive,,inactive,
O=C(N/N=C/c1ccc([N+](=O)[O-])o1)c1ccc(O)cc1,,9.44 µM (active),10.6 µM (active),13.3 µM (active),10.6 µM (active),,,,,
CCCCCN=C(N)N/N=C/c1c[nH]c2ccc(OC)cc12,,inactive,inactive,11.9 µM (active),inactive,,,23.7 µM (active),,
O=C(Nc1ncc([N+](=O)[O-])s1)c1cccs1,,,,,26.6 µM (active),inactive,,inactive,inactive,
Cc1c[nH]c2ccccc12,inactive,,inactive,inactive,,inactive,inactive,,inactive,inactive
CCCCN=C(N)N=C(N)N,inactive,inactive,inactive,inactive,,inactive,inactive,,,
CCc1nn(CCCN2CCN(c3cccc(Cl)c3)CC2)c(=O)n1CCOc1ccccc1,inactive,,,,,inactive,inactive,,inactive,
Cc1ccccc1OCC(O)CO (stereo not drawn),inactive,inactive,inactive,inactive,inactive,inactive,inactive,,,
CC1(C)OC[C@@H]2O[C@@]3(C(=O)O)OC(C)(C)O[C@H]3[C@@H]2O1,inactive,inactive,inactive,inactive,inactive,inactive,inactive,,,
Oc1c(Cl)cc(Cl)c(Cl)c1Cc1c(O)c(Cl)cc(Cl)c1Cl,,,,11.9 µM (active),23.7 µM (active),,inactive,inactive,,
